Source: PubChem
LASV entry inh – inhibitors of Lassa virus binding or entry into cells. Lassa virus pseudotyped entry inhibition, cell-based qHTS. Potency, µM (series often up to 49.2 µM), hits mostly inhibitors. actives 4.1% (n = 18,000)
Marburg entry – blocks Marburg virus binding or cell entry; Marburg virus pseudotype entry/binding inhibition, cell-based; Potency, µM (doses to about 49.2 µM), usual class: inhibitors; actives 6.5% (n = 18,000)
Of the large screens only hits and unclear results are named; the others gave an inactive call; ! = not active in a repeat. A selection: hits, their analogues and other compounds. The true share with any hit is near 7.1%. Calls follow the shape of the full dose curve; tested in HEK293 cells.

CN1C2CCC1CC(OC(c1ccccc1)c1ccccc1N)C2 (configuration not stated)	Marburg entry 18µM
C[C@@H]1[C@@H](c2ccccc2)Oc2c(Cl)cccc2S(=O)(=O)N1C	none
NC(=O)c1ncn(C2OC(CO)C(O)C2O)c1N (configuration not stated)	none
OCCN1CCN(CCCN2c3ccccc3Sc3ccc(C(F)(F)F)cc32)CC1	LASV entry inh 16µM!, Marburg entry 7.1µM
O=C(c1ccc(C(F)(F)F)cc1)N1CCC(=O)N([C@H](COCc2ccc(Cl)cc2)Cc2ccccc2)CC1	LASV entry inh 28µM, Marburg entry inconclusive
O=C1CCc2ccc(OCCCCN3CCN(c4cccc(Cl)c4Cl)CC3)cc2N1	LASV entry inh inconclusive
COc1ccc(O[C@H]2C=C[C@@H](c3ccccc3)O[C@H]2COC(=O)CCC(C)=NO[C@@H](C)c2cc(-c3c(C)cc(C)cc3C)no2)cc1	none
Nc1ccc(Cl)cc1	LASV entry inh inconclusive
COc1ccc2c(c1)[C@@]1(OCCC=C[C@@H]1C)C(=O)N2CC=C(C)CCC=C(C)C	none
CO[C@H]1C[C@@H]2CC[C@@H](C)[C@@](O)(O2)C(=O)C(=O)N2CCCC[C@H]2C(=O)O[C@H]([C@H](C)C[C@@H]2CC[C@@H](OCCO)[C@H](OC)C2)CC(=O)[C@H](C)/C=C(\C)[C@@H](O)[C@@H](OC)C(=O)[C@H](C)C[C@H](C)/C=C/C=C/C=C/1C	LASV entry inh 25µM, Marburg entry inconclusive
COCc1ccc(CN2CCOc3c(O)cc(-c4cc(C)c5ccc(F)cc5n4)cc3C2)o1	LASV entry inh inconclusive
CC(C)c1ccc(-c2cc(-c3cn[nH]c3-c3ccccn3)ccn2)cc1	none
O=C(O)c1cc(O)c2c(c1)C(=O)c1cccc(O)c1C2=O	Marburg entry 13µM
CC(C)OC(=O)Nc1cccc(Cl)c1	none
C[C@@H](c1ccccc1)N1C(=O)[C@@H]2[C@H]3[C@H](O)[C@H](O)CC(=NNC(=O)OCc4ccccc4)[C@@H]3CC[C@H]2C1=O	none
CNc1ccc(-c2nc3ccccc3s2)cc1	LASV entry inh 10µM, Marburg entry 7.1µM
CC(NC(C)(C)C)C(=O)c1cccc(Cl)c1 (configuration not stated)	Marburg entry 3.5µM!
CC(C)[C@@H](OCc1ccccc1)[C@H](C)CON=C1[C@H]2CCn3c(=O)n(-c4ccccc4)c(=O)n3[C@@H]2[C@H](O)[C@@H]2O[C@H]12	none
CC(=C\c1ccccc1)/C=C1/SC(=S)N(CC(=O)O)C1=O	none
Clc1ccc(C[n+]2cc(-c3ccccc3)n3c2CCCCC3)c(Cl)c1	LASV entry inh inconclusive, Marburg entry 8.9µM
CC(C)c1c(C(=O)N(C)Cc2cccc3ncccc23)cnn1-c1nccc(-c2ccccc2F)n1	LASV entry inh inconclusive
COC(=O)Nc1nc2ccc(S(=O)(=O)c3ccc(NC(=O)Nc4cc(C(F)(F)F)ccc4F)cc3)cc2[nH]1	none
C=CCCN(Cc1ccc(C)cc1)S(=O)(=O)C=C	none
N#Cc1ccc2c(c1)C[C@]1(c3ccsc3)Oc3c(c(=O)oc4ccc(F)cc34)[C@@H]2O1	none
CS(=O)(=O)Nc1cccc(-c2ccc3c(NC(=O)C4CC4)n[nH]c3c2)c1	Marburg entry 3.5µM (no result: LASV entry inh)
COC(=O)C1=NN=C(C(=O)OC)[C@@]2(C)c3ccccc3NC12 (some centres not stated)	none
CCN1C(=NCc2ccc3c(c2)OCO3)N[C@@H](c2ccccc2)[C@H](C(=O)OC)[C@H]1C	Marburg entry inconclusive
Nc1ncnc2c1nc(Br)n2C1OC(CO)C(O)C1O (configuration not stated)	LASV entry inh inconclusive
COc1ccc(-c2oc3ncnc(N)c3c2-c2ccc(NC(=O)Nc3cc(C(F)(F)F)ccc3F)cc2)cc1	Marburg entry 13µM (no result: LASV entry inh)
C=CCc1ccc(O)c(-c2cc(CC=C)ccc2O)c1	none
CC1CC2OC2/C=C\C=C/C(=O)Cc2c(Cl)c(O)cc(O)c2C(=O)O1 (configuration not stated)	LASV entry inh 7.9µM, Marburg entry 2.5µM
Cc1cc(/C=C/c2ccc3cc(N(C)C)ccc3[n+]2C)c(C)n1-c1ccccc1	LASV entry inh 10µM, Marburg entry inconclusive
Cc1cc2oc(=O)cc(-c3ccccc3)c2c(C)c1-c1ccc(CO)cc1	LASV entry inh 11µM
COc1cccc([C@@H]2Oc3ccc(OC)cc3[C@H](O)[C@@H]2O)c1	none
COC(=O)N[C@H](CC(C)=O)c1cccs1	none
CCOC(=O)C1=C[C@@]2(CC)CCCN3CCc4c(n1c1ccccc41)C32 (some centres not stated)	Marburg entry 10µM
C=C(CCN1C=C(C(=O)OCC)C(c2ccccc2)NC1=O)c1ccccc1 (configuration not stated)	Marburg entry inconclusive
COc1cc2nc(N3CCN(C(=O)OCc4ccccc4)[C@H](C(=O)NC(C)(C)C)C3)nc(N)c2cc1OC	Marburg entry 11µM
CC(C)CN1Cc2cc(Br)ccc2Oc2ccc(Cl)cc2S1(=O)=O	Marburg entry inconclusive
CN(C(=O)COc1nc2ccccc2s1)c1ccccc1	none
CCN(CC)C(=S)SSC(=S)N(CC)CC	LASV entry inh 40µM!, Marburg entry 20µM
CC#C[C@]1(O)CC[C@H]2[C@@H]3CCC4=CC(=O)CCC4=C3[C@@H](c3ccc(N(C)C)cc3)C[C@@]21C	LASV entry inh 32µM, Marburg entry inconclusive
CCc1nc(N)nc(N)c1-c1ccc(Cl)cc1	LASV entry inh inconclusive, Marburg entry 14µM
CC1=CC[C@@H](COc2ccccc2)O[C@@]2(C1)C(=O)Nc1ccccc12	none
c1ccc(-c2csc(-c3nc4ccccc4[nH]3)n2)cc1	LASV entry inh inconclusive
COc1ccc([C@]23Cc4cc(OC)c(OC)cc4[C@H](O2)c2c(cc(C)n(Cc4ccccc4)c2=O)O3)cc1	none
CCC1(C2CCN(Cc3ccccn3)CC2)NC(=O)N(CC2COc3ccccc3O2)C1=O (configuration not stated)	none
C#CCNc1ccc2c(c1)OC[C@H](C)NS2(=O)=O	none (no result: LASV entry inh)
OCCN1CCN(CCCN2c3ccccc3C=Cc3ccccc32)CC1	LASV entry inh 25µM!, Marburg entry 11µM
COC(=O)N[C@H](CC(C)=O)c1cccc(F)c1	none
CCC(C)c1cc([N+](=O)[O-])cc([N+](=O)[O-])c1OC(C)=O (configuration not stated)	none
O=C(Nc1cccc(C(=O)Nc2ccc(S(=O)(=O)O)c3cc(S(=O)(=O)O)cc(S(=O)(=O)O)c23)c1)Nc1cccc(C(=O)Nc2ccc(S(=O)(=O)O)c3cc(S(=O)(=O)O)cc(S(=O)(=O)O)c23)c1	Marburg entry 32µM!
O=C(C=Cc1ccc2c(c1)OCO2)c1ccc(F)cc1	none
CCOC(=O)CN1C(=O)[C@]2(OCCC=C[C@@H]2C)c2cc(OC)ccc21	none
CCOC(=O)C1=C(N)Oc2ccc(Br)cc2[C@@H]1[C@@H](C#N)C(=O)OCC	LASV entry inh 20µM
COc1ccc(-c2nn3ncccc3c2-c2ccnc(Nc3ccc4c(c3)OCCO4)n2)cc1	LASV entry inh inconclusive, Marburg entry 7.1µM
O=C(c1ccc(F)cc1)C1CCN(CCn2c(=O)[nH]c3ccccc3c2=O)CC1	Marburg entry inconclusive
